FBW7 activator: activators of human E3 ligase FBW7; hit rate 0.13% among 650,000; AlphaScreen FBW7–phospho-cyclin E peptide binding, activator screen; AID 1259310; normalized activity (activation), % at 26.1 µM; in the data active = normalized activity above about 1.9%;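 note: purified mutant Fbw7 with reduced substrate affinity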
Target sequence (Q969H0 whole entry, looked up): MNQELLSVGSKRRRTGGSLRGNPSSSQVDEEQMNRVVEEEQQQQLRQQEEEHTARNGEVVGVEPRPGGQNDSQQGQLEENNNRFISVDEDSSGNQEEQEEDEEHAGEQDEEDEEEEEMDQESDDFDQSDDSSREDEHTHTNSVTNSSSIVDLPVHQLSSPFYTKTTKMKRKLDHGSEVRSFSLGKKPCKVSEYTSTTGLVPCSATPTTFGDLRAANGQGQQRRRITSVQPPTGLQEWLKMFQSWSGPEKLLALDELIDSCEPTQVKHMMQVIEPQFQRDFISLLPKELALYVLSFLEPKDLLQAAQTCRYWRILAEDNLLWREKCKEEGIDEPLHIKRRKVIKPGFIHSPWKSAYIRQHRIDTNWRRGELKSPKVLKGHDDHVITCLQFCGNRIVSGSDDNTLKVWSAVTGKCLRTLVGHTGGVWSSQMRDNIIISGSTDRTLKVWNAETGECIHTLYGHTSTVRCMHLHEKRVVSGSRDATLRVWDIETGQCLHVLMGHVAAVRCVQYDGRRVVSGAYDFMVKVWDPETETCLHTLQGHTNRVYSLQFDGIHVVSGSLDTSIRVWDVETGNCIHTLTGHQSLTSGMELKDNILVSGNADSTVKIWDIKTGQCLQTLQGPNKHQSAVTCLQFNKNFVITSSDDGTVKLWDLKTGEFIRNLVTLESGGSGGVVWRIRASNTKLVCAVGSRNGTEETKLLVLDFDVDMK
MITF primary: human MITF inhibition, primary screen. AID 1259374. AlphaScreen MITF homodimerization, bead proximity signal. O75030. inhibition, % at 2.6 µM. hit rate 0.91% among 650,000; in the data active = inhibition above about 50%
GPR151 ag: activates the human receptor GPR151 | activation, % at 11.2 µM | Q8TDV0 | PathHunter beta-arrestin GPR151 cells, luminescence | hit rate 1% among 650,000; in the data active = activation above about 4.9%
TEAD-YAP inh: TEAD-YAP interaction inhibition. HEK-TIYL cells, TEAD-Gal4/YAP UAS-luciferase luminescence. inhibition, % at 9.12 µM. hit rate 1.4% among 640,000; in the data active = inhibition above about 32%
Of the large screens only hits and unclear results are named; the others gave an inactive call. Most compounds without a hit are left out; they make up all but 3.4% or so of the library.

COCCNc1ccnc2c(-c3cccc(N(C)C)c3)cnn12	none
CC1CCC2(CC1)NC(=O)N(CC(=O)c1ccc3c(c1)OCCO3)C2=O (configuration not stated)	none
O=C(Nc1ccc(CN2CCOCC2)cc1)c1cnn2ccccc12	TEAD-YAP inh 91
CSc1ccccc1C(=O)Nc1nc2nc(C)cc(C)c2s1	FBW7 activator 8.8
CCCCNC(=O)CN1C(=O)NC(C)(c2cccc(Br)c2)C1=O (configuration not stated)	none
COc1cc(/C=C2\N=C(c3ccccc3)NNC2=O)cc(OC)c1OC	TEAD-YAP inh 49.1
O=C(Cc1ccccc1)NCc1nnc2n1CCN(Cc1ccccc1-c1ccco1)CC2	none
NC(CO)C(=O)N/N=C/c1ccc(O)c(O)c1O (configuration not stated)	MITF primary 95.8
O=c1cc(COn2nnc3ccc(Cl)cc32)c2c(ccc3ccccc32)o1	none
COc1cccc(-c2cnc3ccc(NC4CCC(O)CC4)nn23)c1 (configuration not stated)	TEAD-YAP inh 64
Oc1c(C(c2cccs2)N2CCN(c3ccccc3)CC2)ccc2cccnc12 (configuration not stated)	TEAD-YAP inh 87
O=C(O)Cc1ccc(Nc2nccc(-c3ccccc3)n2)cc1	TEAD-YAP inh 52.6
O=C1NC(=O)N(c2cccc(Cl)c2)C(=O)/C1=C/c1ccc(I)o1	MITF primary 67
CCOc1ccc(C2C(C(=O)Nc3cccc(C(F)(F)F)c3)c3ccccc3C(=O)N2CCN2CCOCC2)cc1 (configuration not stated)	none
CC(C)Nc1ncnc2c1cnn2-c1ccc(Cl)cc1	TEAD-YAP inh 56
CN(C)c1ccc(-c2ccc(OC3CCN(c4ncccn4)CC3)cc2)cn1	TEAD-YAP inh 48
COc1ccc(N2C(C(C)=O)=NN(c3ccc(Cl)cc3)C2c2ccc(OCc3c(Cl)cccc3Cl)c(OC)c2)cc1 (configuration not stated)	none
CC(=O)c1cccc(-c2nccc(NCCO)n2)c1	none
O=C(CNC(=O)c1ccc(Br)cc1)OCc1ccc([N+](=O)[O-])cc1Cl	none
N/C(=N\N=C/c1ccc(O)cc1O)c1ccccn1	TEAD-YAP inh 84
CC(=O)N1CCCC(c2nnc(-c3ccccc3F)s2)C1 (configuration not stated)	TEAD-YAP inh 82
CCOC(=O)/C(C#N)=C/N/N=C(C)/C(C)=N/O	none
COc1ccc(-c2nc3ncnc(NCc4cccc(C(F)(F)F)c4)c3[nH]2)cn1	TEAD-YAP inh 53.7
COc1ccc(C(=O)Nc2nc3ccccc3n2C)cc1	none
Cn1c(=O)[nH]c(=O)c2c1ncn2CC(=O)NN	FBW7 activator 2.4
CCN(C(=O)c1coc(=O)c2ccccc12)c1cccc(Cl)c1	TEAD-YAP inh 39
c1cncc(Nc2nc(NCc3nc4ccccc4[nH]3)c3[nH]cnc3n2)c1	FBW7 activator 3.0
O=C(N/N=C/c1cccc(Cl)c1)c1cccs1	none
CC(=O)c1cccc(-c2nc(NCCc3ccc(O)cc3)c3ncn(-c4ccccc4)c3n2)c1	TEAD-YAP inh 72
COc1ccc2oc(=Nc3ccccc3C)c(C(N)=O)cc2c1	none
O=C1c2ccccc2C(=O)c2c1oc1c3c(ccc21)OCN(CCCN1CCOCC1)C3	TEAD-YAP inh 81
CC(C)n1cnc2c(Nc3ccc(N4CCOCC4)cc3)nc(N3CCCC3CO)nc21 (configuration not stated)	none
COc1ccc(OC)c(NC(=O)c2cc(S(=O)(=O)NCc3ccc(C)cc3)ccc2F)c1	none
O=C1COc2ccc(C(=O)COC(=O)CCCOc3ccccc3)cc2N1	none
O=C(Nc1nc(-c2ccccc2)cs1)c1ccc(S(=O)(=O)N2CCc3ccccc32)cc1	none
CCOC(=O)c1sc2nc(SCC(=O)NCc3ccccc3)n(Cc3ccccc3)c(=O)c2c1C	none
CCCOc1ccc(/C(O)=C2/C(=O)C(=O)N(CCCN3CCOCC3)C2c2ccc(Br)cc2)c(C)c1 (configuration not stated)	none
CC1CCN(C2=NC(=O)/C(=C/c3ccccc3F)S2)CC1	TEAD-YAP inh 54
COc1cc(/C=C2/C(=O)NC(=O)N(Cc3ccco3)C2=O)ccc1OCC(=O)O	MITF primary 77
COc1ccc(S(=O)(=O)N(CC(=O)NC2CCCC2)c2cc(C)cc(C)c2)cc1OC	none
O=C(c1ccc(N2CCCC2=O)cc1)N1CCOc2ccc(CN3CCOCC3)cc2C1	none
CC(C)(C)OC(=O)N1CCCC1C(=O)NC1CCCCCC1 (configuration not stated)	none
COc1ccc(Br)cc1C1SCCN1C(=O)c1cc2cc(Br)cc(Br)c2oc1=O (configuration not stated)	none
COc1cccc(NC(=O)CNS(=O)(=O)c2cc(Cl)ccc2Cl)c1	none
Cc1sc(NC(=O)c2cc(-c3ccc(C(C)(C)C)cc3)nc3ccccc23)c(C(N)=O)c1C	TEAD-YAP inh 46
CCCN1CCN(C(=O)c2cc3c(-c4ccc(OC)c(OC)c4)nn(C)c3s2)CC1	none
COc1cccc(CCc2nc3c(OC)cc(-c4cn[nH]c4)cc3c(=O)[nH]2)c1	TEAD-YAP inh 36
COc1ccc(/C=C/C(=O)c2ccc(S(=O)(=O)NCc3cccnc3)cc2)cc1	TEAD-YAP inh 35.0
CN(C)c1cc2c(c(N(C)C)c1)C(=O)c1ccccc1C2=O	MITF primary 54
CC(C)CC(=O)NC(c1ccc2c(c1)OCO2)c1ccc2cccnc2c1O (configuration not stated)	TEAD-YAP inh 84.4
CCc1ccc(-c2cc(C(=O)N3CCN(c4ncccn4)CC3)c3ccccc3n2)s1	TEAD-YAP inh 33
CCOC(=O)c1ccccc1NC(=O)C(=O)Nc1ccccc1C(=O)OCC	none
COc1ccc(C2/C(=C(/O)c3ccc(Cl)cc3)C(=O)C(=O)N2CCCN2CCOCC2)c(OC)c1 (configuration not stated)	none
CCN1CCN(CCCOc2ccc(OCc3ccccc3)cc2)CC1	none
COc1cccc(/C=C2/NC(=O)N(c3ccccc3)C2=O)c1O	TEAD-YAP inh 34.9
Cc1nc(SCC(=O)c2ccccc2F)c2c3c(sc2n1)CCCC3	none
COc1ccc(/C=N/Nc2ncnc3nc[nH]c23)c(OC)c1	TEAD-YAP inh 38
COc1ccc(C2C=C(c3ccc(C)cc3)Nc3ncnn32)c(OC)c1OC (configuration not stated)	TEAD-YAP inh 47.0
CC(C)CNc1nccn2c(-c3cccc(O)c3)cnc12	none
COc1ccc(CNc2nc(-c3cccnc3)nn2C(=O)c2ccccc2OC)cc1	none
CCOC(=O)c1sc2nc(-c3ccc(C)cc3C)cc(-c3ccccc3)c2c1N	none
O=C(CCO)/C(=C/c1ccco1)NC(=O)c1ccccc1	none
CC(=O)c1ccc(Nc2ccc(-c3ccccc3F)nn2)cc1	TEAD-YAP inh 57
CCCCC[C@H](O)/C=C/[C@H]1[C@H](O)CC(=O)[C@@H]1C/C=C\CCCC(=O)NCCO	none (no result: FBW7 activator, TEAD-YAP inh)
O=C(Nc1ccc(N2CCCCC2)cc1)c1ccc(Br)o1	TEAD-YAP inh 49
NC(=O)c1ccccc1N=Cc1ccc(Cl)c([N+](=O)[O-])c1	none
COC(=O)c1cc(COC(=O)c2cc(OC)c(OC)cc2[N+](=O)[O-])oc1C	none

Screening data (PubChem)
